Screens deposited in PubChem by National Center for Advancing Translational Sciences (NCATS).
Shiga toxin inh: A qHTS for Small Molecule Inhibitors of Shiga Toxin; Vero cells, Shiga toxin protein synthesis inhibition reporter; inhibition, % at 38.7 µM; 290,000 tested, 9.2% active; in the data active = inhibition mostly above about 28%, no sharp cut-off; inactive = mostly below about 43%; note: 0% is about no effect
FBPA Giardia inh: qHTS Assay for Inhibitors of Fructose-1,6-bisphosphate Aldolase from Giardia Lamblia. A8B2U2. 290,000 tested, 0.71% active. AID 2451, 2010. Potency, µM (top dose mostly 59.6 µM), without a hit: at the highest dose activity, negative = inhibition, hits mostly inhibitors. purified Giardia FBPA; note: potency is the fitted concentration of half-maximal effect; % is set by controls: 0 for no effect and ±100 for the full control effect; nearly all actives have a fitted effect of over 55% in size
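Giardia FBPA (40 nM reagent) was preincubated 10 min at RT with compound (up to 57.5 uM final), then substrate plus GAPDH/TPI/NAD/arsenate coupling system with diaphorase/resazurin was added; resorufin fluorescence (525/598 nm) was read after 20 min.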
LmPK inhibitor: qHTS Assay for Inhibitors of Leishmania Mexicana Pyruvate Kinase (LmPK); AID 1721, 2009; 290,000 tested, 0.37% active; purified LmPK, Kinase-Glo ATP luminescence, 1 h; Q27686; Potency, µM (titrated, usually from 57.5 µM), inactives show top-dose activity change, negative = inhibition, most hits filed as inhibitors; note: potency is the fitted concentration of half-maximal effect; % is set by controls: 0 for no effect and ±100 for the full control effect
Target sequence (Q27686 whole entry, looked up): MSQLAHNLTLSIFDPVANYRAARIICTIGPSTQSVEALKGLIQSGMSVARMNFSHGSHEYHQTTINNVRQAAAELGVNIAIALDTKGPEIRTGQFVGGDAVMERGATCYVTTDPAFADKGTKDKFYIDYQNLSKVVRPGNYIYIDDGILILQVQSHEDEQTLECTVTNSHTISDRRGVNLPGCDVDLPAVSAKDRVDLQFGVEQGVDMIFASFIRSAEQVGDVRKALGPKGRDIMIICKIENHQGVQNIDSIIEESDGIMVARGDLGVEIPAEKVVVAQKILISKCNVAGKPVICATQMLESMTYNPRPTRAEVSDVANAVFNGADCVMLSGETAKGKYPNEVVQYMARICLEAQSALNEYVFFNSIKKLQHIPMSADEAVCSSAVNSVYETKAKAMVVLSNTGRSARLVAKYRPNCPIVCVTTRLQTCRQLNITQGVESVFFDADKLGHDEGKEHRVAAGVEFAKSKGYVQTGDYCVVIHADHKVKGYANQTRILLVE
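In 50 mM imidazole pH 7.2 with 7 mM MgCl2, LmPK (0.1 nM) turned over PEP (0.5 mM) and ADP (0.1 mM) for 1 h at room temperature. Luciferase read-out of ATP.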
Sm TGR inh: qHTS Assay for the Inhibitors of Schistosoma Mansoni Peroxiredoxins | Schistosoma mansoni thioredoxin glutathione reductase (TGR), Q962Y6 | purified TGR, DTNB reduction, TNB absorbance 405 nm | Potency, µM (series often up to 114 µM), without a hit: at the highest dose activity change, negative = inhibition, actives largely listed as inhibitors | 360,000 tested, 3% active; note: potency is the fitted concentration of half-maximal effect; % is set by controls: 0 for no effect and ±100 for the full control effect; nearly all actives have a fitted effect of over 60% in size
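TGR 20 nM + NADPH 100 uM (dispensed conc.), cpd preinc 15 min RT; start with NADPH (500 uM addition) then DTNB (15 mM addition). Kinetic TNB absorbance, 405 nm filter. Four-parameter Hill fit across titration.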
Cycloheximide cs: Cycloheximide Counterscreen for Small Molecule Inhibitors of Shiga Toxin. 300,000 tested, 12% active. AID 2314, 2010. cell reporter, cycloheximide protein synthesis inhibition counterscreen. max response, %; in the data active = max response mostly above about 13%, no sharp cut-off; inactive = mostly below about 14%; note: read at 38.3 µM for the half of the compounds with a filed dose; 0% is about no effect
Tb PYK inh: qHTS of Trypanosoma Brucei Inhibitors | Potency, µM (titrated, usually from 76.8 µM), for inactives: at the top dose activity, negative = inhibition, most hits filed as inhibitors | 410,000 tested, 0.12% active | pyruvate kinase (Trypanosoma brucei), Q57TT1 | TbPYK enzyme, Kinase-Glo Plus ATP luminescence, 45 min; note: potency is the fitted concentration of half-maximal effect; % is set by controls: 0 for no effect and ±100 for the full control effect; nearly all actives have a fitted effect of over 50% in size
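TbPYK + substrate in 50 mM TEA pH 7.2, 100 mM KCl, 10 mM MgCl2, 0.05% BSA, 0.01% Tween-20; cpd pinned; ADP 130 uM final; 45 min RT; Kinase-Glo Plus 10 min; luminescence endpoint.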
* hit, by the source's call; ? = inconclusive; . = no result shown; [ ] = remark or other dose. The full list was thinned out, with hits kept by preference. Unless noted, calls come from the whole dose curve; as a rule, active = well fitted curve in the direction sought with a large enough effect; inconclusive = small, poorly fitted or top-dose-only effect, or another doubt; inactive = no such curve, though single readings can be large; an effect the other way counts as inactive or inconclusive.

SMILES	Shiga toxin inh	FBPA Giardia inh	LmPK inhibitor	Sm TGR inh	Cycloheximide cs	Tb PYK inh
CCN(CC)CCOc1ccc2nc(N(C)C)sc2c1	32.4	-15.9%	1.9%	-15.0%	26.8*	4.1%
Cc1ccc(NC(=O)CSc2nc(N)cc(=O)[nH]2)cc1S(=O)(=O)N1CCCCC1	.	.	.	.	.	-8.1%
CC(C)CC(=O)NC(=S)Nc1ccc(N2CCOCC2)cc1	48.0*	-1.4%	0.5%	?	24.2*	1.0%
COc1ccc(-n2nc(C(=O)N3CCN(c4ccccc4OC)CC3)c3c4ccccc4n(C)c3c2=O)cc1	.	.	.	-2.5%	.	5.9%
Cc1ccc2cccc(NC(=O)c3ccc(-c4ccc(Cl)cc4Cl)o3)c2n1	.	.	.	1.2%	.	3.4%
CCOCCCn1c(=N)c(C(=O)NCc2cccnc2)cc2c(=O)n3ccccc3nc21	.	.	.	4.8%	.	4.0%
Cc1ccc(-c2cc(C(=O)Nc3cccnc3)c3ccccc3n2)o1	6.7	-11.8%	-8.7%	-16.7%[11.4 µM]	7.5	?
O=C(COC(=O)Cc1ccccc1[N+](=O)[O-])NCc1ccccc1Cl	-5.5	0.3%	1.1%	1.7%	-1.0	-2.0%
Cc1ccc(C(=O)Nc2cccnc2)cc1S(=O)(=O)N1CCCCCC1	29.9	.	0.6%	0.7%	25.8*	-6.6%
CCOC(=O)CN1C(=O)C(C)(C)Oc2ccc(C(=O)Nc3ccccc3)cc21	36.2	-6.4%	3.0%	-12.9%	13.5*	3.2%
CCCCC[C@H](O)/C=C/C=C/C=C/[C@@H](O)C/C=C\CCCC(=O)O	.	1.6%	.	.	.	.
COc1ccc(CCNC(=O)Cn2nnc(-c3cccs3)n2)cc1OC	-15.3	1.1%	0.6%	5.3%	-2.6	-4.9%
Cc1ccc(-c2nc3ncccc3o2)cc1NC(=O)c1ccc(-c2cccc(Cl)c2C)o1	.	.	.	-10.1%	.	0.1%
CCc1ccc(CNC(=O)c2ccc3nc(SCc4ccc(F)cc4)n(C)c3c2)cc1	.	.	.	-1.3%	.	0.6%
COc1ccc(N=CC2=C(O)c3ccccc3C2=O)c(OC)c1	48.5	-4.5%	?	-2.0%	26.0*	?
CCOc1ccc(C2/C(=C(/O)c3ccc4c(c3)CC(C)O4)C(=O)C(=O)N2CCCn2ccnc2)cc1OCC (stereo not drawn)	-5.7	.	-6.0%	89.1µM*	-6.4	1.9%
CC(OC(=O)c1ccc2c(=O)n3c(nc2c1)CCC3)C(=O)Nc1ccc(C(N)=O)cc1 (stereo not drawn)	.	.	.	-15.8%	.	-8.7%
O=C(C1COc2ccccc2O1)N1CCc2ccccc2C1 (stereo not drawn)	59.7*	-5.6%	3.8%	-1.4%	28.6*	-4.8%
Cc1sc2nc3ccc(N4CCCCC4)nn3c(=O)c2c1C	67.7*	-13.9%	-4.5%	-23.9%	30.3*	-20.3%
O=C(CCS(=O)(=O)c1ccccc1)Nc1cccc(-c2nc3ccccc3s2)c1	78.9*	-0.3%	-1.2%	-0.2%	57.4*	4.6%
COc1ccc(N=Cc2c(O)n(Cc3ccccc3)c(=S)[nH]c2=O)c(OC)c1	29.2*	-3.4%	0.7%	2.7%	16.5*	-7.6%
COc1ccc(Cc2nnc(-c3ccccc3)o2)cc1	42.7*	7.0%	-1.5%	-1.5%	44.3*	-4.8%
COc1cc(OC)cc(-c2c(C#Cc3ccsc3)c3cc(-c4ccc(OC)c(OC)c4)ccc3n2C)c1	.	.	.	.	.	5.0%
Cc1ccc2oc(=O)c3cc(C(=O)NCCCN4CCN(C)CC4)sc3c2c1	-5.0	-2.1%	0.3%	-1.0%	-4.4	6.3%
CC(C)Cn1c(Cc2ccccc2)n[nH]c1=S	12.7	-1.4%	11.2µM*	9.0%	-1.6	?
CCOc1ccc(NC(c2ccc(Cl)cc2)c2nnc(-c3cccc(F)c3)o2)cc1 (stereo not drawn)	.	.	.	2.6%	.	-4.4%
COCCN1CCn2c(nc3cc(NC(C)=O)ccc32)C1	-5.3	-24.4%	-7.2%	14.1µM*	-3.5	-1.6%
COc1nc(-c2ccccc2)ccc1-c1noc(-c2cccnc2)n1	3.3	28.5%	-2.9%	17.9%	8.7*	-2.7%
COc1ccc(CCC(=O)NCCc2csc(-c3cccc(F)c3)n2)cc1	.	.	.	-4.0%	.	2.7%
